The list is not random: actives were taken first. Their share in the collection is about 0.45%.
FMDV FLuc – shows antiviral activity against foot and mouth disease virus; 0.23% of 120,000 active; Potency, µM (top dose mostly 57.5 µM), for the others: at the highest dose activity change, negative = inhibition, most hits filed as inhibitors; FMDV antiviral cell assay, firefly luciferase signal; further: nearly all actives have a fitted effect of over 60% in size
FMDV RLuc – shows antiviral activity in FMDV Renilla assay | FMDV replicon cells, Renilla luciferase signal | Potency, µM (doses to about 57.5 µM), without a hit: at the highest dose activity change, negative = inhibition, most hits filed as inhibitors | 0.32% of 120,000 active; further: nearly all actives have a fitted effect of over 55% in size
* hit, by the source's call; ? = inconclusive; [ ] = remark or other dose. The call rests on the fitted dose curve. On the % scale 0 is the no-effect control and ±100 the full control effect; potency means the concentration at half of the fitted maximal effect.

SMILES | FMDV FLuc | FMDV RLuc
CCN1CCc2nc3sc(C(=O)Nc4cccc(Cl)c4C)c(N)c3cc2C1 | 13µM* | 7.1µM*
COc1ccc(-c2nc(CNS(=O)(=O)c3ccc(F)cc3)cs2)cc1 | -5% | -5%
CNC(=O)c1ccccc1OCc1coc(-c2ccc(OC)cc2)n1 | -11% | ?
Cc1ccccc1OCC(=O)N1CCC(c2nc3ccccc3s2)CC1 | -6% | -10%
CCc1ccc(Nc2c3c(nc4ccccc24)CCC3)cc1 | 25µM* | ?
CC(=O)N1c2ccccc2C(=O)C1N1CCN(c2cccc(C(F)(F)F)c2)CC1 (stereo not drawn) | -22% | -17%
O=C(c1ccc(-c2ccc(F)cc2)s1)N(Cc1ccco1)C1CC1 | 63% | 37%
COc1ccc(Cn2c(C(=O)O)c(CNCc3ccccc3F)c3ccc(OC)cc32)cc1 | 35µM* | 0%
O=C(NC(C(=O)O)c1ccccc1)c1ccco1 (stereo not drawn) | 27% | 19%
CC1=C(C(=O)OC(C)(C)C)C(c2ccc(Cl)cc2)NC(=O)N1 (stereo not drawn) | -12% | -6%
CNC(=O)c1ccccc1OCc1coc(-c2cccc(F)c2)n1 | ? | 25µM*
OC1(c2ccc(Cl)c(C(F)(F)F)c2)CCN(CCCC(c2ccc(F)cc2)c2ccc(F)cc2)CC1 | -13%[11.5 µM] | 22µM*
Clc1ccc(-c2csc3ncnc(Sc4nnc(C5CC5)o4)c23)cc1 | 25µM* | 20µM*
CC(=O)Nc1ccc(NC(=O)Cn2cnc3c2c(=O)n(C)c(=O)n3C)cc1 | -10% | -9%
CC(C)(C)c1cc(-c2nc3ccccc3[nH]2)n[nH]1 | 2.8µM* | 8%
Cc1cc(C(O)(C(F)(F)F)C(F)(F)F)cc(C)c1OC(=O)c1ccccc1F | 44% | -30%
Cc1cc(C)c([N+](=O)[O-])cc1[N+](=O)[O-] | 9% | -12%
COc1ccc(-c2csc3ncnc(N4CCN(Cc5ccccc5)CC4)c23)cc1 | 15% | -7%
Cc1[nH]c2ccc(C(=O)NCCN3CCN(C)CC3)cc2c1C | -3% | -1%
CCCCN(C)C(=O)COc1ccc2c(=O)c(-c3ccc(OC)c(OC)c3)c(C)oc2c1 | -17% | -5%
Cc1c(C(=O)Nc2ccc3c(c2)N(C)C(=O)CO3)oc2ccccc12 | 49% | 34%
Cc1ccc(CCNC(=O)c2cc3c(s2)CSC3)cc1 | 33% | 11%
COc1cccc(Nc2nc3ccccc3nc2NS(=O)(=O)c2cccc(Cl)c2)c1 | ? | 32%
CC(C)c1ccc(C(=O)COC(=O)c2ccc(N3CCOCC3)nc2)cc1 | 17% | 20%
CCNc1cc(C)nc(Nc2ccc(NC(=O)c3ccccc3F)cc2)n1 | ? | 28µM*
SMILES | FMDV FLuc | FMDV RLuc
CC(=O)c1ccc(S(=O)(=O)N2CCn3cccc3C2c2ccccc2F)cc1 (stereo not drawn) | 13% | 32µM*
CCN(Cc1ccc(OC)cc1)Cc1cc(=O)oc2ccc(C)cc12 | 3% | 6%
Cc1ccc(-c2nc3cc(C(C)C)ccc3o2)cc1NC(=O)c1cccnc1 | 86% | -7%
CN(C(=O)Cn1c(CN2CCOCC2)nc2ccccc21)c1ccccc1 | 0% | 4%
CCOc1ccccc1CNCc1c(C(=O)O)n(Cc2ccccc2)c2cc(OC)ccc12 | -21% | 1%
N#Cc1c(NC(=O)c2nn(-c3ccccc3)c(=O)c3ccccc23)sc2c1CCCC2 | -4% | 1%
Cc1ccc2cc(C(=O)NCc3ccc(N4CCC(C)CC4)nc3)c(C)nc2c1 | ? | 1µM*
CCCNc1nc2ccccc2nc1C(=O)Nc1cc(OC)c(OC)c(OC)c1 | -1% | -4%
Cc1ccc(OCC(=O)Nc2nnc(SCc3cc(=O)c4ccccc4[nH]3)s2)cc1 | -1% | -8%
CCOc1ccc(C(=O)Nc2nc(C)cs2)cc1OC | 1% | 4%
O=C(/C=C/N1CCC(CCCC2CCN(/C=C/C(=O)C(F)(F)F)CC2)CC1)C(F)(F)F | ? | 10µM*
CC(=O)N1CCN(Cc2csc(-c3ccc(C(F)(F)F)cc3)n2)CC1 | 20µM* | 13µM*
CC(C)c1ccc(NC(=O)c2ccc3c(c2)CCN3S(=O)(=O)c2ccccc2)cc1 | -16% | 17%
O=C(Nc1ccc(SCc2cccnc2)cc1)c1ccc2c(c1)OCCCO2 | ? | 18µM*
COc1cc(CNC(=O)c2nccnc2N)ccc1OCc1ccncc1 | 22µM* | 10µM*
O=C(NC1CCCCCC1)c1ccc2ncsc2c1 | 101% | 21%
Fc1ccc(-c2ccc(CNCC3CCNCC3)o2)cc1 | -27% | -28%
CN(C)S(=O)(=O)c1ccc(C(=O)OCc2csc(-c3ccccc3)n2)cc1 | 17% | 0%
Cc1ccc(Nc2nc(CN3CCN(S(=O)(=O)c4cc(C)ccc4C)CC3)cs2)cc1 | ? | 8.9µM*
Cc1cc(C)cc(Nc2cc(C(=O)NCCCN(C)C3CCCCC3)c3ccccc3n2)c1 | -15% | -5%
CCOc1ccc(NC(=O)Nc2c(C)nn(Cc3ccc(Cl)c(Cl)c3)c2C)cc1 | 3% | -1%
CC(C)NS(=O)(=O)c1ccc(Cl)c(C(=O)NCc2ccc(-c3nc4ccccc4s3)o2)c1 | ? | 14µM*
